Assay results reported in PMC7819943, “Rice protein-binding microarrays: a tool to detect cis-acting elements near promoter regions in rice”.
Over roughly 68,000 sequences, “fluorescence intensity (a.u.)” has its median near 9,100; the highest 2% begin near 16,000. Many of the other results were omitted from the sample, so the highest values are more common in it than they were.

Biological target: OsWRKY34 (Oryza sativa, UniProt Q0JBA9 1-250)
Assay: protein-binding microarray (RPBM); PBS, 2% BSA, 51.3 ng/ul salmon testes DNA, 50 uM zinc acetate, 200 nM TF, 25 C, 1 h; high values mean tight binding
Details: protein: recombinant; tags: N-terminal polyhistidine and DsRed monomer fusion (pET32a); label: CyDye5-dUTP incorporated in the synthesized complementary strand; 3' TTTTT single-stranded linker to array surface; dsDNA, one strand shown
In short: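 Binding signal is reported as fluorescence intensity per feature (arbitrary units) from an Axon 4000B scanner. Incubation used 200 nM of each Ni–NTA-purified, N-terminally polyhistidine- and DsRed-fused transcription factor from E. coli BL21-CodonPlus on a double-stranded custom Agilent array for 1 h at 25 °C, with 50 µM zinc acetate in the buffer, followed by washing.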

Sequence of OsWRKY34 (Q0JBA9 entry or part of it): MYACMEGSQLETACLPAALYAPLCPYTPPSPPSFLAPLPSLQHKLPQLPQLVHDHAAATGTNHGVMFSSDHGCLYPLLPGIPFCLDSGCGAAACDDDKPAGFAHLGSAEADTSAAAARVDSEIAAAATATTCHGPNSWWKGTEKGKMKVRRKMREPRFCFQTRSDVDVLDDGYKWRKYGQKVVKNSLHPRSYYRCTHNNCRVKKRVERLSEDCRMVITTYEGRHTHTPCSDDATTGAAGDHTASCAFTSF

Row | Sequence | binding signal
1 | ATATTTCCTGTTTGCTCTGTGTTTTCTTCCACCTTCCATTCGGAGTCACCTAGTGCAG | 9830 fluorescence intensity (a.u.)
2 | ATGGAGGCGGTGGTCGGAGGTGGCAGACGATGCTCGGGGACGGAGTCACCTAGTGCAG | 8040 fluorescence intensity (a.u.)
3 | TTGTTACTTTAATTTGTACATCATCATGCGGGTCCGTATACGGAGTCACCTAGTGCAG | 16600 fluorescence intensity (a.u.)
4 | TTGGTGGTTGGTGGGGAGCGTGGAGATGGCGGGGCTGTCCCGGAGTCACCTAGTGCAG | 22200 fluorescence intensity (a.u.)
5 | ATCCAATGGTATAATTTTTTTAGGGAAGGGTTTTTTTTTCCGGAGTCACCTAGTGCAG | 12600 fluorescence intensity (a.u.)
6 | AAGGGTGGGCGTGATGGAGTTTGGATGGGCCCTGCGACGGCGGAGTCACCTAGTGCAG | 9160 fluorescence intensity (a.u.)
7 | CTTTGCGTCTCCTCCCCTTTCTAATCCACTTTTTATTTTTCGGAGTCACCTAGTGCAG | 9730 fluorescence intensity (a.u.)
8 | AATTCCGGCCCAATAGTCACTTGTGTTGGCCACTTCGCCTCGGAGTCACCTAGTGCAG | 9010 fluorescence intensity (a.u.)
9 | CAAACATGTGCTAAAAAGTCAACGGTGTCAACCATTTTGACGGAGTCACCTAGTGCAG | 11600 fluorescence intensity (a.u.)
10 | TCCTCTCTGTCTCCGCCGATCTGCTCTGCCGCGACGCGCCCGGAGTCACCTAGTGCAG | 8180 fluorescence intensity (a.u.)
11 | ATCAAATGGTCATTCCAACGGTTGTCCTGTGCTTTTGTAACGGAGTCACCTAGTGCAG | 8020 fluorescence intensity (a.u.)
12 | AGATGACGCCATTGACTTTTTCTCACATGTTTGACCATTCCGGAGTCACCTAGTGCAG | 15800 fluorescence intensity (a.u.)
13 | TCTTTCTCTCTCTTGCTGCCGTTGAGGGATTTGGGGTGAACGGAGTCACCTAGTGCAG | 10000 fluorescence intensity (a.u.)
14 | GTGTCTTGTACATGTCTTCGTTTCTTCCTTTCTCATTTCACGGAGTCACCTAGTGCAG | 10900 fluorescence intensity (a.u.)
15 | ATGGCAACGACCCAGTTCTGTCCGAGTAGGACTCCTTCCACGGAGTCACCTAGTGCAG | 8310 fluorescence intensity (a.u.)
16 | TCACCGATTCACTCTCCTAGTCCTAGAGTCCTGGTCCATCCGGAGTCACCTAGTGCAG | 8440 fluorescence intensity (a.u.)
17 | CAGCAGCAGTGGTGGTGGTGGTTTTGGTAGTGGCTGGGAGCGGAGTCACCTAGTGCAG | 9780 fluorescence intensity (a.u.)
18 | CCAAGCTTGTCGTGCCCGTATGTTCGCGTCCATCGTTGACCGGAGTCACCTAGTGCAG | 19800 fluorescence intensity (a.u.)
19 | AGTTGTGGACTGGAAGAGAGGGGAGGCATGGGGACAAAGACGGAGTCACCTAGTGCAG | 9320 fluorescence intensity (a.u.)
20 | CTCTATATAAGCCCCACAATGCCCACCACCAGCTTGTCACCGGAGTCACCTAGTGCAG | 8230 fluorescence intensity (a.u.)
21 | TTCGTTTTTCTTTTTTTTTTGATGGGGAGGTTGTAAAATGCGGAGTCACCTAGTGCAG | 13800 fluorescence intensity (a.u.)
22 | ACAATCCATTTTATTCCAACAGATATATACACGGGGACAACGGAGTCACCTAGTGCAG | 8410 fluorescence intensity (a.u.)
23 | ACCCGCCGTCGCTCTCCAACGCGCTCGTCGCGGCGTTCAACGGAGTCACCTAGTGCAG | 8970 fluorescence intensity (a.u.)
24 | GCTCGGCGGCGCCGCGGCGGCGGTGGCGGAGGCGGGGATGCGGAGTCACCTAGTGCAG | 8910 fluorescence intensity (a.u.)

Row | Sequence | binding signal
25 | TTTTTGACTTTGACTTTTAATAGTAAAAAAATCAATTATGCGGAGTCACCTAGTGCAG | 9900 fluorescence intensity (a.u.)
26 | GCATTCACTCCATCGCACCACTTCATGCCGCAAAATGTTTCGGAGTCACCTAGTGCAG | 9970 fluorescence intensity (a.u.)
27 | CTGCTTCTTTTGTTTGGTTGGTTTCAGGGCTTCGTGGCCACGGAGTCACCTAGTGCAG | 17800 fluorescence intensity (a.u.)
28 | AGGTGAGAGGAGGAGAGAGACGGGTTTAGGGCTTTAGGAGCGGAGTCACCTAGTGCAG | 8040 fluorescence intensity (a.u.)
29 | ATATCTCATACTATCTCTCTTCCGTCGTTCCGTGTTGGCCCGGAGTCACCTAGTGCAG | 10900 fluorescence intensity (a.u.)
30 | TGACTTTTTAGTACGTGTTTGATCATTCGTCTTATTCAAACGGAGTCACCTAGTGCAG | 10800 fluorescence intensity (a.u.)
31 | TTCCTTTTTTCCCGCCCGTTCCTTTTTTGTTTGTTATGTTCGGAGTCACCTAGTGCAG | 15700 fluorescence intensity (a.u.)
32 | TCCTTTTCTTTTCTTTTATTTTTTTTTGTTTTTTCCCGTTCGGAGTCACCTAGTGCAG | 8300 fluorescence intensity (a.u.)
33 | CATATCCGTTTTTGCTCGGGTGGGCTGGGTTAGGGACTCACGGAGTCACCTAGTGCAG | 19000 fluorescence intensity (a.u.)
34 | GGTTTTAAAGGGGTTCCATACACGTATGATAATAAGAGACCGGAGTCACCTAGTGCAG | 8180 fluorescence intensity (a.u.)
35 | TGCCGTTGATTTTTTTTTAAACATGTTTGACCGTTCGTCTCGGAGTCACCTAGTGCAG | 14900 fluorescence intensity (a.u.)
36 | ATATAGCCTACTACTAGCTCCAAATCATCTATAGTCAATGCGGAGTCACCTAGTGCAG | 8120 fluorescence intensity (a.u.)
37 | GCAATACACCTGATTTGATACTTCTTCCGATATAATACTCCGGAGTCACCTAGTGCAG | 8900 fluorescence intensity (a.u.)
38 | CTCGCCTCGCCGCCTTTTCTTCGCCATCTTTTTCGATTTCCGGAGTCACCTAGTGCAG | 18800 fluorescence intensity (a.u.)
39 | TAGCTCCAGTATTAATTTCTTTCCATCCTCCATTTTCTTGCGGAGTCACCTAGTGCAG | 9120 fluorescence intensity (a.u.)
40 | ATCTACTACTATTCTACTCTACTCGCAAGTCTCACAAACACGGAGTCACCTAGTGCAG | 8740 fluorescence intensity (a.u.)
41 | TCGTTCCTTCCTGTTGTTTCCTTTTCTTTTCCTTTATTTTCGGAGTCACCTAGTGCAG | 8070 fluorescence intensity (a.u.)
42 | ATGGCGTTTGGGTTTGGCTCGGGTTGATCTGGATAAGGGACGGAGTCACCTAGTGCAG | 9020 fluorescence intensity (a.u.)
43 | GCCCTTAACGCGATCATGTAACAATGTATCTAAGCCTATACGGAGTCACCTAGTGCAG | 8200 fluorescence intensity (a.u.)
44 | TTCGCTCACCTCTCGATCGATCGACCTGCCAACATCAACACGGAGTCACCTAGTGCAG | 10400 fluorescence intensity (a.u.)
45 | GTCAGGTGGCGGCGGCGGCGGTGGTGGCGGTGGAGGTGGACGGAGTCACCTAGTGCAG | 14400 fluorescence intensity (a.u.)
46 | GGGTGGAGGAGGTGGGGAGGCCGGCGAGACTCATGTGCGGCGGAGTCACCTAGTGCAG | 13100 fluorescence intensity (a.u.)
47 | TACTTGGCTATACTATTAAACTTGCTCTCGCACCATCTTTCGGAGTCACCTAGTGCAG | 9680 fluorescence intensity (a.u.)
